# Reference: the supplement of paper PMC8728848
# Many of the other results were omitted from the sample, so the strongest signals are more common in it than they were.
# Key:
# Test in all cases: glycan array binding signal (z-score within array); higher = stronger binding
# Settings in all cases: glycan notation: IUPAC condensed, linker removed
# [1] = biological target: Fuc(a1-2)Gal(b1-3)[Fuc(a1-4)]GlcNAc(b1-3)[Gal(b1-4)GlcNAc(b1-6)]Gal(b1-4)Glc
# In short: (§1)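 Arrays were curated from the Consortium for Functional Glycomics database, 3228 in total, and kept only where the protein sequence was available. Binding is expressed as a within-array Z-score. This score was averaged across arrays of the same protein sequence at different concentrations or buffers and across linkers, and negative values can be read as non-binding.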
# [2] = biological target: Fuc(a1-2)Gal(b1-4)GlcNAc(b1-2)Man(a1-3)[Fuc(a1-2)Gal(b1-4)GlcNAc(b1-2)Man(a1-6)]Man(b1-4)GlcNAc(b1-4)GlcNAc
# In short: as §1
# [3] = biological target: Fuc(a1-2)Gal(b1-4)GlcNAc(b1-3)Gal(b1-4)GlcNAc
# In short: as §1
# [4] = biological target: Fuc(a1-2)Gal3S(b1-4)GlcNAc
# In short: as §1
# [5] = biological target: Fuc(a1-2)[Gal(a1-3)]Gal(b1-4)[Fuc(a1-3)]Glc
# In short: as §1
# [6] = biological target: Fuc(a1-2)[GalNAc(a1-3)]Gal(b1-4)GlcNAc(b1-3)GalNAc
# In short: as §1
# [7] = biological target: Fuc(a1-3)[3dGal(b1-4)]Glc
# In short: as §1
# [8] = biological target: Fuc(a1-3)[Gal(b1-4)]GlcNAc(b1-2)Man(a1-3)[Fuc(a1-3)[Gal(b1-4)]GlcNAc(b1-2)Man(a1-6)]Man(b1-4)GlcNAc(b1-4)GlcNAc
# In short: as §1
# [9] = biological target: Fuc(a1-3)[Gal(b1-4)]GlcNAc(b1-2)Man(a1-3)[Fuc(a1-3)[Gal(b1-4)]GlcNAc(b1-2)Man(a1-6)]Man(b1-4)GlcNAc(b1-4)[Fuc(a1-6)]GlcNAc
# In short: as §1
# [10] = biological target: Fuc(a1-3)[Gal3S(b1-4)]Glc
# In short: as §1
# [11] = biological target: Fuc(a1-6)GlcNAc
# In short: as §1
# [12] = biological target: Gal(a1-2)Gal
# In short: as §1
# [13] = biological target: Gal(a1-3)Gal(b1-4)GlcNAc(b1-2)Man
# In short: as §1
# [14] = biological target: Gal(b1-3)Gal(b1-4)GlcNAc
# In short: as §1
# [15] = biological target: Gal(b1-3)GalNAc(a1-3)[Fuc(a1-2)]Gal(b1-4)Glc
# In short: as §1
# [16] = biological target: Gal(b1-3)GalNAc(a1-3)[Fuc(a1-2)]Gal(b1-4)GlcNAc
# In short: as §1
# [17] = biological target: Gal(b1-3)GalNAc(b1-3)Gal
# In short: as §1
# [18] = biological target: Gal(b1-3)GalNAc(b1-3)Gal(a1-4)Gal(b1-4)Glc
# In short: as §1
# [19] = biological target: Gal(b1-3)GalNAc(b1-4)Gal(b1-4)Glc
# In short: as §1
# [20] = biological target: Gal(b1-3)GalNAc(b1-4)Gal3S(b1-4)Glc
# In short: as §1
# [21] = biological target: Gal(b1-3)GalNAc(b1-4)[Neu5Ac(a2-3)]Gal(b1-4)Glc
# In short: as §1
# [22] = biological target: Gal(b1-3)GalNAc(b1-4)[Neu5Gc(a2-3)]Gal(b1-4)Glc
# In short: as §1
# [23] = biological target: Gal(b1-3)GlcNAc(b1-3)Gal(b1-4)Glc
# In short: as §1
# [24] = biological target: Gal(b1-3)[GlcNAc(b1-6)]GalNAc
# In short: as §1
# [25] = biological target: Gal(b1-4)GlcNAc(b1-2)Man(a1-3)[GlcNAc(b1-4)][Gal(b1-4)GlcNAc(b1-2)Man(a1-6)]Man(b1-4)GlcNAc(b1-4)GlcNAc
# In short: as §1
# [26] = biological target: Gal(b1-4)GlcNAc(b1-2)Man(a1-6)Man(b1-4)GlcNAc(b1-4)GlcNAc
# In short: as §1
# [27] = biological target: Gal(b1-4)GlcNAc(b1-2)[Gal(b1-4)GlcNAc(b1-4)]Man(a1-3)[Gal(b1-4)GlcNAc(b1-2)Man(a1-6)]Man(b1-4)GlcNAc(b1-4)GlcNAc
# In short: as §1
# [28] = biological target: Gal(b1-4)GlcNAc(b1-2)[Gal(b1-4)GlcNAc(b1-6)]Man(a1-6)[Gal(b1-4)GlcNAc(b1-2)Man(a1-3)]Man(b1-4)GlcNAc(b1-4)[Fuc(a1-6)]GlcNAc
# In short: as §1
# [29] = biological target: Gal(b1-4)GlcNAc(b1-3)Fuc
# In short: as §1
# [30] = biological target: Gal(b1-4)GlcNAc(b1-3)[Fuc(a1-3)GlcNAc(b1-6)]Gal(b1-4)Glc
# In short: as §1
# [31] = biological target: Man(a1-2)Man(a1-3)[Man(a1-6)]Man(a1-6)[Man(a1-2)Man(a1-3)]Man(b1-4)GlcNAc(b1-4)GlcNAc
# In short: as §1
# [32] = biological target: Man(a1-2)Man(a1-6)[Man(a1-3)]Man(a1-6)[Man(a1-2)Man(a1-2)Man(a1-3)]Man(b1-4)GlcNAc(b1-4)GlcNAc
# In short: as §1
# [33] = biological target: Man(a1-3)[Man(a1-6)]Man(a1-6)[Man(a1-2)Man(a1-3)]Man(b1-4)GlcNAc(b1-4)GlcNAc
# In short: as §1
# [34] = biological target: Man(a1-3)[Man(a1-6)]Man(a1-6)[Man(a1-3)]Man(b1-4)GlcNAc(b1-4)GlcNAc
# In short: as §1
# [35] = biological target: Man(a1-3)[Man(a1-6)]Man(b1-4)GlcNAc(b1-4)GlcNAc
# In short: as §1
# [36] = biological target: Neu5Ac(a2-3)Gal(b1-4)GlcNAc(b1-2)Man(a1-3)[GlcNAc(b1-4)][Neu5Ac(a2-3)Gal(b1-4)GlcNAc(b1-2)Man(a1-6)]Man(b1-4)GlcNAc(b1-4)GlcNAc
# In short: as §1
# [37] = biological target: Neu5Ac(a2-3)Gal(b1-4)GlcNAc(b1-3)[Neu5Ac(a2-3)Gal(b1-4)GlcNAc(b1-6)]GalNAc
# In short: as §1
# [38] = biological target: Neu5Ac(a2-3)Gal(b1-4)[Fuc(a1-3)]GlcNAc(b1-6)[Gal(b1-3)]GalNAc
# In short: as §1
# [39] = biological target: Neu5Ac(a2-3)Gal6S(b1-4)GlcNAc
# In short: as §1
# [40] = biological target: Neu5Ac(a2-3)[GalNAc(b1-4)]Gal(b1-4)GlcNAc
# In short: as §1
# [41] = biological target: Neu5Ac(a2-6)Gal(b1-4)GlcNAc
# In short: as §1
# [42] = biological target: Neu5Ac(a2-6)Gal(b1-4)GlcNAc(b1-3)Gal(b1-4)GlcNAc(b1-2)Man(a1-3)[Neu5Ac(a2-6)Gal(b1-4)GlcNAc(b1-3)Gal(b1-4)GlcNAc(b1-2)Man(a1-6)]GalNAc
# In short: as §1
# [43] = biological target: Neu5Ac(a2-6)Gal(b1-4)GlcNAc(b1-6)[Gal(b1-3)GlcNAc(b1-3)]Gal(b1-4)Glc
# In short: as §1
# [44] = biological target: Neu5Ac(a2-8)Neu5Ac(a2-3)[Gal(b1-3)GalNAc(b1-4)]Gal(b1-4)Glc
# In short: as §1
# [45] = biological target: Neu5Ac(a2-8)Neu5Ac(a2-8)Neu5Ac(a2-8)Neu5Ac(a2-3)[GalNAc(b1-4)]Gal(b1-4)Glc
# In short: as §1
# [46] = biological target: Neu5Gc(a2-3)Gal(b1-4)GlcNAc(b1-3)Gal(b1-4)GlcNAc(b1-2)Man(a1-3)[Neu5Gc(a2-3)Gal(b1-4)GlcNAc(b1-3)Gal(b1-4)GlcNAc(b1-2)Man(a1-6)]Man(b1-4)GlcNAc(b1-4)GlcNAc
# In short: as §1
# [47] = biological target: Neu5Gc(a2-3)Gal(b1-4)[Fuc(a1-3)]GlcNAc
# In short: as §1
# [48] = biological target: Neu5Gc(a2-8)Neu5Gc(a2-3)Gal(b1-4)GlcNAc
# In short: as §1
binder,measurement,setting,value
"PNA (Arachis hypogaea), P02872 (protein) MKPFCVFLTFFLLLAASSKKVDSAETVSFNFNSFSEGNPAINFQGDVTVLSNGNIQLTNLNKVNSVGRVLYAMPVRIWSSATGNVASFLTSFSFEMKDIKDYDPADGIIFFIAPEDTQIPAGSIGGGTLGVSDTKGAGHFVGVEFDTYSNSEYNDPPTDHVGIDVNSVDSVKTVPWNSVSGAVVKVTVIYDSSTKTLSVAVTNDNGDITTIAQVVDLKAKLPERVKFGFSASGSLGGRQIHLIRSWSFTSTLITTTRRSIDNNEKKIMNMASA",glycan array binding signal (z-score),[1],-0.127
same,glycan array binding signal (z-score),[2],-0.116
same,glycan array binding signal (z-score),[3],-0.144
same,glycan array binding signal (z-score),[4],-0.183
same,glycan array binding signal (z-score),[5],-0.09
same,glycan array binding signal (z-score),[6],-0.177
same,glycan array binding signal (z-score),[7],-0.195
same,glycan array binding signal (z-score),[8],-0.106
same,glycan array binding signal (z-score),[9],-0.162
same,glycan array binding signal (z-score),[10],-0.195
same,glycan array binding signal (z-score),[11],-0.195
same,glycan array binding signal (z-score),[12],-0.169
same,glycan array binding signal (z-score),[13],-0.115
same,glycan array binding signal (z-score),[14],-0.001
same,glycan array binding signal (z-score),[15],6
same,glycan array binding signal (z-score),[16],8.53
same,glycan array binding signal (z-score),[17],5.33
same,glycan array binding signal (z-score),[18],3.33
same,glycan array binding signal (z-score),[19],7.85
same,glycan array binding signal (z-score),[20],9.11
same,glycan array binding signal (z-score),[21],3.91
same,glycan array binding signal (z-score),[22],4.74
same,glycan array binding signal (z-score),[23],0.203
same,glycan array binding signal (z-score),[24],3.79
same,glycan array binding signal (z-score),[25],-0.309
same,glycan array binding signal (z-score),[26],-0.171
same,glycan array binding signal (z-score),[27],-0.118
same,glycan array binding signal (z-score),[28],-0.186
same,glycan array binding signal (z-score),[29],-0.195
same,glycan array binding signal (z-score),[30],-0.247
"Nictaba (Nicotiana tabacum), Q94EW1 (protein) MQGQWIAARDLSITWVDNPQYWTWKTVDPNIEVAELRRVAWLDIYGKIETKNLIRKTSYAVYLVFKLTDNPRELERATASLRFVNEVAEGAGIEGTTVFISKKKKLPGELGRFPHLRSDGWLEIKLGEFFNNLGEDGEVEMRLMEINDKTWKSGIIVKGFDIRPN",glycan array binding signal (z-score),[31],4.07
same,glycan array binding signal (z-score),[32],4.83
same,glycan array binding signal (z-score),[33],6.51
same,glycan array binding signal (z-score),[34],4.21
same,glycan array binding signal (z-score),[35],3.44
same,glycan array binding signal (z-score),[36],-0.37
same,glycan array binding signal (z-score),[37],-0.389
same,glycan array binding signal (z-score),[38],-0.249
same,glycan array binding signal (z-score),[39],-0.272
same,glycan array binding signal (z-score),[40],-0.269
same,glycan array binding signal (z-score),[41],-0.276
same,glycan array binding signal (z-score),[42],1.27
same,glycan array binding signal (z-score),[43],-0.387
same,glycan array binding signal (z-score),[44],-0.3
same,glycan array binding signal (z-score),[45],-0.244
same,glycan array binding signal (z-score),[46],0.883
same,glycan array binding signal (z-score),[47],-0.366
same,glycan array binding signal (z-score),[48],-0.388
